# In PubChem BioAssay (NCATS):
# Records with an inconclusive call do not appear. Entries that show only a call come without a potency. Calls of active or inactive are those of the source. Unless noted, calls follow the shape of the dose curve; as a rule, active = well fitted curve in the direction sought with a large enough effect; inconclusive = small, poorly fitted or top-dose-only effect, or another doubt; inactive = no such curve, though single readings can be large; an effect the other way counts as inactive or inconclusive.
# What was measured:
# [1] = target: Calcium and integrin-binding protein 1 (Homo sapiens) (UniProt Q99828); experiment: Primary qHTS for Identification of Calcium Integrin Binding Protein 1 (CIB1) Competitor (AID 1508620);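 also: GST tagged CIB1 binding a fluorescein labelled alphaIIb integrin peptide tracer; top concentration of the series differs between compounds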
# Calcium and integrin-binding protein 1 (Homo sapiens), sequence (Q99828 whole entry, looked up): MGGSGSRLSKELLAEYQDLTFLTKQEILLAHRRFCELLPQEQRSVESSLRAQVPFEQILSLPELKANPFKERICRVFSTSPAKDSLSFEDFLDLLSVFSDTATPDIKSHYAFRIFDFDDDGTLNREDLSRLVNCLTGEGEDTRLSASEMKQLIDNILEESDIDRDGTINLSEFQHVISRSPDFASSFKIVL
# Outline: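 Fluorescence polarization competition: CIB1-GST (1 uM final) preincubated with compound 15 min at room temperature, then FITC-labeled alphaIIb peptide (100 nM final) added for another 15 min. Polarization read at Ex 480/Em 540.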
# [2] = Primary qHTS for inhibitors of nuclear receptor binding SET domain protein 2 (NSD2) in an isogenic RCH-ACV NSD2 p.E1099K mutant (9B) (AID 1645876); also: nearly all actives have a fitted effect of over 70% in size
# [3] = Primary qHTS for inhibitors of nuclear receptor binding SET domain protein 2 (NSD2) in an RCH-ACV wild type WT cells (2C) (AID 1645877); also: nearly all actives have a fitted effect of over 70% in size
# [4] = target: Rap guanine nucleotide exchange factor 3 (Homo sapiens) (UniProt O95398); experiment: Confirmatory qHTS for antagonist of cAMP-regulated guanine nucleotide exchange factor 3 (EPAC1) (AID 1645880); conditions: EPAC1 Rap1B-BODIPY-GDP exchange, fluorescence; also: potency is read from the fitted curve at half-maximal effect; nearly all actives have a fitted effect of over 55% in size
# Rap guanine nucleotide exchange factor 3 (Homo sapiens), sequence (O95398 whole entry, looked up): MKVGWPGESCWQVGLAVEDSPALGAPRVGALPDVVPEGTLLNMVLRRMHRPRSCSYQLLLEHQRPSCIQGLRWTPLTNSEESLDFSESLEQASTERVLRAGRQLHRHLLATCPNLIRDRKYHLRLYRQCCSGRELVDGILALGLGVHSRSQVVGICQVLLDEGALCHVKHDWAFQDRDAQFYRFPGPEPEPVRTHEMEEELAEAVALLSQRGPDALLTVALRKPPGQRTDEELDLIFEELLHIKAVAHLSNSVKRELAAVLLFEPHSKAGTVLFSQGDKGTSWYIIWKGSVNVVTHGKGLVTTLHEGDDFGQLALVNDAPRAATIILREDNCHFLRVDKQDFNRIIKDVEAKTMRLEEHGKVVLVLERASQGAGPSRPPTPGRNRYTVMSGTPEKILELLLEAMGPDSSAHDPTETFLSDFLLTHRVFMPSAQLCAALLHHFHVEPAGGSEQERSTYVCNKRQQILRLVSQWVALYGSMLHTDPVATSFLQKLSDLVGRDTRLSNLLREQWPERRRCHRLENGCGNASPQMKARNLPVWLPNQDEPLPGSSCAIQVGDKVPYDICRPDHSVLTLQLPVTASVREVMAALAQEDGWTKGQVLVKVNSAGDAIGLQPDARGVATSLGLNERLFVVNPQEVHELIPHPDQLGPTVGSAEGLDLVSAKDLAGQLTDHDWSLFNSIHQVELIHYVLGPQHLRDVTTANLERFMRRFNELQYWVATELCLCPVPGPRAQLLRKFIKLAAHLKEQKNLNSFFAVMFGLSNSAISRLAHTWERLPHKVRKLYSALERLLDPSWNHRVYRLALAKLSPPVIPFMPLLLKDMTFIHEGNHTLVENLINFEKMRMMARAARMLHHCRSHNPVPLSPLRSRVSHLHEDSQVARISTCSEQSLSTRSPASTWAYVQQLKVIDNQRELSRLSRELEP
# Outline: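 Released BODIPY-GDP fluoresces less than Rap1-bound BODIPY-GDP; the signal is followed at 480/540 nm at 5-min intervals over 30 min, after 5 min at room temperature. Reactions contain 100 nM EPAC1, 250 nM RAP1B-BODIPY-GDP and 50 uM GDP; results are normalized to ATA and DMSO.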
# [5] = target: Rap guanine nucleotide exchange factor 3 (Homo sapiens) (UniProt O95398); experiment: Confirmatory qHTS for agonist of cAMP-regulated guanine nucleotide exchange factor 3 (EPAC1) (AID 1645881);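 also: EPAC1 catalysed release of BODIPY-GDP from Rap1B seen as fluorescence loss; nearly all actives have a fitted effect of over 75% in size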
# [6] = target: Cytochrome P450 2C9 (Homo sapiens) (UniProt P11712); experiment: Cytochrome P450 family 2 subfamily C member 9 (CYP2C9) small molecule antagonists: luciferase biochemical (cell-free) qHTS assay (AID 1645842; active = well fitted curve in the direction sought with a large enough effect in the repeat runs; an effect the other way counts as inactive or inconclusive; also: potency is read from the fitted curve at half-maximal effect; nearly all actives have a fitted effect of over 55% in size)
# Cytochrome P450 2C9 (Homo sapiens), sequence (P11712 whole entry, looked up): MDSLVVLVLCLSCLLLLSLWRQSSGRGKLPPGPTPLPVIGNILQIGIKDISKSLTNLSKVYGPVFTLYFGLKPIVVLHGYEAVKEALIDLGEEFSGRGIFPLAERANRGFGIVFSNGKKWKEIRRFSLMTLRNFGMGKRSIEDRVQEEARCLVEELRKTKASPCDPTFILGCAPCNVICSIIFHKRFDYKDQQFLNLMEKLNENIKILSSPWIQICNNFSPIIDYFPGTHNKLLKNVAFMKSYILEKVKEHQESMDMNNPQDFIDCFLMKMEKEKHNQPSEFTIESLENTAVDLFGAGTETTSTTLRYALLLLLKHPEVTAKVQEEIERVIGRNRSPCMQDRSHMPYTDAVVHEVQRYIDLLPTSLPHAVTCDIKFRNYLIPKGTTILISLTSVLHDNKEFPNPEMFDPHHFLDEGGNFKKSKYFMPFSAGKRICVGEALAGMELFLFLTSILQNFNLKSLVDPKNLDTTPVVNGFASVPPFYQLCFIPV
# Outline: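 P450-Glo CYP2C9 system: proluciferin substrate with enzyme in mix containing 0.4% BSA, 10 min at room temperature, then NADPH regeneration solution added and incubated 1 h at 37C. Detection reagent stopped reaction; luminescence read after 20 min as RLU.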
compound,measurement,setting,value
COC(=O)C1=COC(OC2OC(CO)C(O)C(O)C2O)C2C(C)C(OC(=O)/C=C/c3ccc(O)cc3)C(O)C12 (stereo not drawn),Potency,[1],inactive
same,Potency,[2],inactive
same,Potency,[3],inactive
Cc1cc(-n2c(=O)[nH]c(=O)n(C)c2=O)ccc1Oc1ccc(SC(F)(F)F)cc1,Potency,[1],inactive
same,Potency,[2],inactive
same,Potency,[3],inactive
CC1(C)C2CC[C@]3(C)C(C(=O)C=C4[C@H]5C[C@@](C)(C(=O)O)CC[C@]5(C)CC[C@]43C)[C@@]2(C)CC[C@@H]1O (stereo partly drawn),Potency,[1],inactive
same,Potency,[2],inactive
same,Potency,[3],inactive
CC1CC=C2C1CC1(O)C(=O)CC2(C)C1(C)CO (stereo not drawn),Potency,[1],inactive
same,Potency,[2],inactive
same,Potency,[3],inactive
C[C@@H]1CC[C@]2(C(=O)O)CC[C@]3(C)C(=CCC4[C@@]5(C)C[C@@H](O)[C@@H](O)C(C)(C)C5CC[C@]43C)C2[C@]1(C)O (stereo partly drawn),Potency,[1],inactive
same,Potency,[2],inactive
same,Potency,[3],inactive
C=C1CC23CC1CCC2C12OC(=O)C(C)(C(O)C(O)C1O)C2C3C(=O)O (stereo not drawn),Potency,[1],inactive
same,Potency,[2],inactive
same,Potency,[3],inactive
Cc1ccccc1NC(=O)Nc1ccc(CN2C(=O)N([C@@H](CC(C)C)C(=O)N[C@@H](CC(=O)O)c3ccccc3)C(=O)C2(C)C)cc1,Potency,[2],inactive
same,Potency,[3],inactive
COc1cc(Nc2ccc([N+](=O)[O-])cc2C(=O)O)cc2ccccc12,Potency,[2],inactive
same,Potency,[3],inactive
O=C(Nc1cc(-c2ccccc2)nn1-c1ccccc1F)c1ccc([N+](=O)[O-])cc1,Potency,[1],inactive
same,Potency,[3],inactive
Cc1ccc([C@@H]2CC=C(C(=O)O)[C@H](c3ccc(C(C)(C)C)cc3)N2S(=O)(=O)c2ccc(C)cc2)cc1,Potency,[1],inactive
same,Potency,[4],50.1 µM (active)
same,outcome,[5],inactive
O=C(O)c1cccc(CN2C(=O)/C(=C(\c3ccccc3)c3ccc(Cl)cc3)c3ccccc32)c1,Potency,[6],15.1 µM (active)
